In PubChem BioAssay (EPA / NIEHS) one finds outcome and AC50 data, which are given here for seven compounds.

Where “and” joins values, the source holds several entries; their conditions need not be identical. Equal entries are not always repeated. Results filed as inconclusive are left out. Where a structure was tested more than once in an assay, its records may differ in their call. Calls of active or inactive are those of the source. Rule for the calls, unless noted: active = hit-call score of the fitted dose curve at least 0.9, where 1 is the maximum; inconclusive = response in the unintended direction; inactive = score below 0.9.

Read-out in experiment [1]: X-box binding protein 1 (XBP1), XBP1 (gene 7494)
The experiment in a line: LTEA_HepaRG_XBP1: Life Technologies and Expression Analysis (LTEA) Assay for X-box binding protein 1 (XBP1) using HepaRG (AID 2283540; active = hit-call score of the fitted dose curve at least 0.9, where 1 is the maximum; inactive = score below 0.9). To be noted: mRNA level, 48 h; actives raise or lower the signal. In short, it runs like this:
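HepaRG, 48 h exposure, 8-pt half-log CRC top 100 uM, 0.5% DMSO vehicle, duplicates. Readout: TaqMan qRT-PCR of XBP1 mRNA, housekeeping-normalised (ACTB/GAPDH/POLR2A); bidirectional fit vs DMSO baseline.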

The nature of experiment [2]: LTEA_HepaRG_LDH_cytotoxicity: Cytotoxicity Assessment in the Life Technologies and Expression Analysis (LTEA) Assay (AID 2283563).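 For AC50: LDH activity released into spent culture medium as a marker of cell death.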 The method in brief:
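HepaRG (human liver line), 48 h exposure, 8-pt half-log series from 100 uM, 0.5% DMSO vehicle, duplicates. Read-out: LDH in spent medium. Positive-direction fit vs DMSO baseline.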

Experiment [3] can be described thus: TOX21_p53_BLA_p2_viability: Viability Assessment in the Tox21 HCT-116 p53 Agonism Beta-lactamase Assay, Phase 2 (AID 2283591).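 Note: actives lower the ATP signal meaning cytotoxicity.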 The method in brief:
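HCT116 p53-bla cells, 4000/well, dosed after 5 h plating (217-fold dilution of DMSO stocks) and incubated 16 h at 37C. Viability taken as cellular ATP by CellTiter-Glo luminescence after 30 min RT; signal loss marks cytotoxicity.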

Experiment [4] concerns the target Cellular tumor antigen p53 (Homo sapiens) (UniProt P04637). The experiment can be described thus: TOX21_p53_BLA_p2_ratio: Tox21 HCT-116 p53 Agonism Beta-lactamase Assay, Ratio, Phase 2 (AID 2283592). The method in brief:
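Readout: blue/green (460/530 nm) FRET emission ratio after 2 h CCF4-AM loading at room temperature, excitation 405 nm. HCT116 p53 bla cells, 16 h compound exposure at 37C, 5% CO2; agonist direction fitted against DMSO baseline.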

A short description of experiment [5]: TOX21_p53_BLA_p3_viability: Viability Assessment in the Tox21 HCT-116 p53 Agonism Beta-lactamase Assay, Phase 3 (AID 2283593).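 Note: cells exposed to compound for 16 h before reading.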 In short, it runs like this: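 HCT116 cells, 4000/well, dosed 5 h after plating by pin transfer (217-fold dilution from DMSO stock) and incubated 16 h at 37C, 5% CO2. Viability read as ATP luminescence with CellTiter-Glo after 30 min at room temperature.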

In experiment [6] the target is Cellular tumor antigen p53 (Homo sapiens) (UniProt P04637). The experiment in a line: TOX21_p53_BLA_p3_ratio: Tox21 HCT-116 p53 Agonism Beta-lactamase Assay, Ratio, Phase 3 (AID 2283596). The method in brief: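 Cells were seeded at 4000/well, rested 5 h at 37C, then dosed with DMSO compound solutions (217-fold dilution) for 16 h. CCF4-AM substrate was loaded for 2 h at room temperature, and the 460/530 nm emission ratio was fitted for gain of signal versus DMSO.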

Experiment [7] can be described thus: TOX21_p53_BLA_p4_viability: Viability Assessment in the Tox21 HCT-116 p53 Agonism Beta-lactamase Assay, Phase 4 (AID 2283597).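 Note: hits lower the luminescence signal meaning cytotoxicity.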 In short, it runs like this:
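ATP content by CellTiter-Glo luminescence, 30 min RT, read after the beta-lactamase ratio step. Cells: HCT116, 4000/well, compound added after 5 h, exposure 16 h at 37C. Signal loss = reduced viability.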

Experiment [8] deals with Cellular tumor antigen p53 (Homo sapiens) (UniProt P04637). The experiment in a line: TOX21_p53_BLA_p5_ratio: Tox21 HCT-116 p53 Agonism Beta-lactamase Assay, Ratio, Phase 5 (AID 2283599). The method in brief:
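HCT-116 p53-bla cells (4000/well) plated 5 h, dosed with compound (217-fold DMSO dilution) for 16 h at 37 C; CCF4-AM substrate 2 h at room temperature. Activity is the 460/530 nm emission ratio (405 nm excitation), fitted in gain-of-signal direction versus DMSO.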

The target is the same in experiment [9]. The experiment in a line: TOX21_p53_BLA_p4_ratio: Tox21 HCT-116 p53 Agonism Beta-lactamase Assay, Ratio, Phase 4 (AID 2283601). In short, it runs like this:
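HCT-116 p53 beta-lactamase reporter cells (4000/well) preincubated 5 h, then compound (217-fold dilution of DMSO stock) for 16 h at 37C. CCF4-AM substrate added 2 h at room temperature; 460/530 nm emission ratio fitted upward versus DMSO.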

Experiment [10] in a line: Tanguay_ZF_120hpf_MORT_legacy: (Legacy) Oregon State University Tanguay Lab 120 Hour Post-fertilization zebrafish Assay for Mortality (AID 2283633).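 For AC50: fitted as increase in binary mortality versus DMSO negative control.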 The method in brief: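 Brightfield scoring of embryo death (binary) at 24 and 120 hpf; static exposure 6–120 hpf, 28C, sealed and foil-covered. Pronase-dechorionated 5D wild-type larvae, single embryo per well. DMSO 0.64% v/v; trimethyltin chloride 5uM positive control.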

The nature of experiment [11]: Tanguay_ZF_120hpf_YSE_legacy: (Legacy) Oregon State University Tanguay Lab 120 Hour Post-fertilization zebrafish Assay for Yolk Sac Edema (AID 2283634).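 For AC50: actives raise the incidence of yolk sac edema above the DMSO baseline.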 The method in brief:
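Binary brightfield scoring of yolk sac edema at 120 hpf; DMSO baseline, gain-of-signal fitting. Dechorionated 5D larvae, one per well, static exposure 6–120 hpf, 28C, 0.64% DMSO. Dead embryos not scored.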

Experiment [12] is described as follows: Tanguay_ZF_120hpf_AXIS_legacy: (Legacy) Oregon State University Tanguay Lab 120 Hour Post-fertilization zebrafish Assay for Body Axis Malformation (AID 2283635).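 For AC50: potency for an increased fraction of larvae scored with body axis malformation.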 The method in brief: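 Embryos: 5D wild-type, pronase-dechorionated 4 hpf; static exposure 6–120 hpf, 28C, sealed, dark, 1 embryo/well, 0.64% DMSO. 120 hpf axis malformation scored present/absent; dead embryos excluded. Analysed as gain of signal vs DMSO.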

A short description of experiment [13]: Tanguay_ZF_120hpf_SNOU_legacy: (Legacy) Oregon State University Tanguay Lab 120 Hour Post-fertilization zebrafish Assay for Snout Malformation (AID 2283637). In short, it runs like this:
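Binary brightfield scoring of snout malformation at 120 hpf. Dechorionated 5D wild-type embryos, one per well, static exposure from 6 hpf at 28C, sealed and dark; final DMSO 0.64% (vol/vol), DMSO as baseline; 5uM trimethyltin chloride positive control.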

Experiment [14] in a line: Tanguay_ZF_120hpf_JAW_legacy: (Legacy) Oregon State University Tanguay Lab 120 Hour Post-fertilization zebrafish Assay for Jaw Malformation (AID 2283638).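 For AC50: active means more embryos with jaw malformation than DMSO controls.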 In short, it runs like this:
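Binary jaw-malformation calls at 120 hpf by brightfield imaging; DMSO (0.64% v/v) = baseline. Embryos: 5D wild-type, pronase-dechorionated, one per well from 6 hpf, static exposure, 28C, sealed, dark.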

Experiment [15] is described as follows: Tanguay_ZF_120hpf_OTIC_legacy: (Legacy) Oregon State University Tanguay Lab 120 Hour Post-fertilization zebrafish Assay for Otic Vesicle Malformation (AID 2283639). The method in brief:
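Wild-type zebrafish larvae, whole-embryo exposure from early stage to 120 hpf at 28C. Binary brightfield scoring of otic vesicle morphology, fitted in the positive direction against the DMSO baseline.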

Experiment [16] can be described thus: Tanguay_ZF_120hpf_PE_legacy: (Legacy) Oregon State University Tanguay Lab 120 Hour Post-fertilization zebrafish Assay for Pericardial Edema (AID 2283640).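 For AC50: potency for increased incidence of pericardial edema versus DMSO baseline.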 In short, it runs like this: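 Static waterborne exposure, 5D wild-type embryos, 28C, to 120 hpf; final DMSO 0.64% (vol/vol). Binary PE call at 120 hpf by brightfield; fitted upward vs DMSO baseline. 5uM trimethyltin chloride as positive control.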

The nature of experiment [17]: Tanguay_ZF_120hpf_BRAI_legacy: (Legacy) Oregon State University Tanguay Lab 120 Hour Post-fertilization zebrafish Assay for Brain Malformation (AID 2283641). The method in brief: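 Read-out: binary brain morphology call at 120 hpf (brightfield), fitted in gain-of-signal direction vs DMSO. Wild-type Tropical 5D embryos, static exposure, 28C, 0.64% DMSO final; 5uM trimethyltin chloride as positive control.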

The nature of experiment [18]: TOX21_p53_BLA_p5_viability: Viability Assessment in the Tox21 HCT-116 p53 Agonism Beta-lactamase Assay, Phase 5 (AID 2283600). The method in brief:
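ATP luminescence (CellTiter-Glo, 30 min, RT) served as the viability read-out, with loss of signal indicating cytotoxicity. Compounds in DMSO were pinned at a 217-fold dilution onto 4000 cells/well and incubated 16 h, 37C.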

Experiment [19] in a line: Tanguay_ZF_120hpf_EYE_legacy: (Legacy) Oregon State University Tanguay Lab 120 Hour Post-fertilization zebrafish Assay for Eye Malformation (AID 2283636).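 Note: binary presence or absence of eye malformation scored by brightfield in 120 hpf larvae.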 The method in brief:
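5D wild-type embryos, pronase-dechorionated at 4 hpf; static exposure 6–120 hpf, 28C, dark; DMSO 0.64% final; 5uM trimethyltin chloride positive control. Binary eye-defect scoring at 120 hpf; dead embryos not scored.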

The nature of experiment [20]: ATG_XTT_Cytotoxicity: Cytotoxicity Assessment in the Attagene TRANS-FACTORIAL HepG2 Assay (AID 2283584). The method in brief: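 XTT readout of cell number in transfected HepG2 cells, 24 h post-dosing; DMSO serves as negative control and baseline, with activity taken as loss of viability signal.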

Broadly, the AC50 is the concentration giving half of the maximal activity seen.

Sequence of Cellular tumor antigen p53 (Homo sapiens) (P04637 whole entry, looked up): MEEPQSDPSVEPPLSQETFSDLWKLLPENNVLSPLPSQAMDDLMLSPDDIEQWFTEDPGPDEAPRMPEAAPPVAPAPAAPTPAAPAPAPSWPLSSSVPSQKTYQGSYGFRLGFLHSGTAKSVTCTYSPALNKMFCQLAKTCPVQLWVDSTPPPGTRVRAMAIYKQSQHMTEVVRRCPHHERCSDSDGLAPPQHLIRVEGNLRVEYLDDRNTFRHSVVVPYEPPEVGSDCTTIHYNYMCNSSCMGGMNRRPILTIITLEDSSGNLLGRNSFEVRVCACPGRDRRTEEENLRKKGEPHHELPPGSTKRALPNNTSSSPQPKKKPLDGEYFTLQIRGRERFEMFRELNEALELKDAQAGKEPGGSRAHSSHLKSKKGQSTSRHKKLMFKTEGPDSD

On to `O=C1C2CC=CCC2C(=O)N1SC(Cl)(Cl)Cl` (centres undefined), for which the compound was classed as inactive in [1], in experiment [3], in [4], in experiment [5], in experiment [6] and in [7]. In addition, the result in experiment [8], in [9], in experiment [11], in experiment [12], in experiment [13] and in [14] was inactive. In addition, the compound was called inactive in experiment [15], in [16] and in [17]. Moreover, the half-maximal activity concentration (AC50) in experiment [2] was 74.5 µM (active); in [3] it was 25.6 µM (active); in experiment [4], 4.12 µM (active) and 7.62 µM (active); in [6] it was 77.7 µM (active) and 6.5 µM (active); in experiment [7], 18.1 µM (active); in experiment [8] it was 19.5 µM (active). The half-maximal activity concentration (AC50) in experiment [9] is 10.3 µM (active); in [10], 25.1 µM (active).

For `CC(C)N1C(=O)c2ccccc2NS1(=O)=O`, the outcome in experiment [1], in experiment [2], in experiment [3], in experiment [4], in experiment [5] and in [6] was inactive. In addition, the compound was classed as inactive in experiment [7], in experiment [8], in experiment [18], in experiment [9], in experiment [10] and in [12]. Further, the outcome in experiment [19], in experiment [13], in experiment [14], in experiment [15], in experiment [16] and in experiment [17] was inactive.

Turning to `Cc1c(COC(=O)[C@@H]2[C@H](/C=C(\Cl)C(F)(F)F)C2(C)C)cccc1-c1ccccc1`, the compound was called inactive in experiment [1], in [2], in [3], in experiment [4], in experiment [5] and in experiment [6]. For the same compound, the compound was classed as inactive in [7], in experiment [8], in experiment [9], in experiment [10], in [11] and in experiment [12]. Also, the call in experiment [19], in experiment [13], in [14], in experiment [15], in [16] and in experiment [17] was inactive. Also, in [5], the AC50 was 25.8 µM (active).

Consider `COc1ccc(-c2ccccc2)cc1NNC(=O)OC(C)C`, for which the compound was called inactive in [1], in [2], in [3], in experiment [4], in experiment [5] and in experiment [6]. Moreover, the result in experiment [7], in experiment [8], in experiment [9], in experiment [10], in experiment [11] and in experiment [12] was inactive. Besides, the outcome in experiment [19], in experiment [13], in experiment [14], in [15], in [16] and in [17] was inactive.

Regarding `CC1(C)C(C=C(Cl)Cl)C1C(=O)OC(C#N)c1cccc(Oc2ccccc2)c1` (centres undefined), the compound was called inactive in [1], in experiment [2], in [20], in experiment [3], in experiment [4] and in [5]. For the same compound, the outcome in experiment [6], in experiment [7], in experiment [8], in [9], in experiment [10] and in [15] was inactive. The compound was classed as inactive in experiment [17]. In addition, the half-maximal activity concentration (AC50) in [11] was 1.7 µM (active); in experiment [12] it was 1.23 µM (active); in experiment [19], 1.82 µM (active); in experiment [13], 1.53 µM (active); in experiment [14], 1.66 µM (active); in [16], 1.66 µM (active).

As to `COC(=O)N(C(=O)N1CO[C@@]2(C(=O)OC)Cc3cc(Cl)ccc3C2=N1)c1ccc(OC(F)(F)F)cc1`, the compound was classed as inactive in experiment [1], in [3], in experiment [5], in experiment [6], in experiment [7] and in [8]. The compound was called inactive in experiment [10], in [11], in experiment [19], in experiment [13], in experiment [14] and in experiment [15]. For the same compound, the outcome in [16] and in experiment [17] was inactive. The values for the concentration at half-maximal activity (AC50) in experiment [2], in experiment [4] and in experiment [9] were 60.5 µM (active), 46.3 µM (active) and 37.6 µM (active), respectively.

In the case of `CC(C)(C)C(=O)C(Oc1ccc(Cl)cc1)n1cncn1` (centres undefined), the compound was classed as inactive in experiment [1], in [2], in experiment [3], in experiment [4], in experiment [5] and in experiment [6]. Moreover, the result in experiment [7], in [19], in [14] and in experiment [17] was inactive. In addition, the half-maximal activity concentration (AC50) is 86 µM (active) in [8]; 36.8 µM (active) in [11]; 41.3 µM (active) in experiment [12]; 34.8 µM (active) in experiment [13]; 37.5 µM (active) in [16].
